Most compounds without a hit are left out; they make up all but 2.4% or so of the library.
D2 PAM-1: potentiates the human D2 dopamine receptor allosterically; P14416; DiscoveRx D2 beta-arrestin cells, luminescence, 90 min; 100% = 57 uM dopamine signal; potentiation, % (test concentration not listed); 360,000 compounds, 0.23% hits; AID 624464; in the data active = potentiation above about 50%
Target sequence (P14416 whole entry, looked up): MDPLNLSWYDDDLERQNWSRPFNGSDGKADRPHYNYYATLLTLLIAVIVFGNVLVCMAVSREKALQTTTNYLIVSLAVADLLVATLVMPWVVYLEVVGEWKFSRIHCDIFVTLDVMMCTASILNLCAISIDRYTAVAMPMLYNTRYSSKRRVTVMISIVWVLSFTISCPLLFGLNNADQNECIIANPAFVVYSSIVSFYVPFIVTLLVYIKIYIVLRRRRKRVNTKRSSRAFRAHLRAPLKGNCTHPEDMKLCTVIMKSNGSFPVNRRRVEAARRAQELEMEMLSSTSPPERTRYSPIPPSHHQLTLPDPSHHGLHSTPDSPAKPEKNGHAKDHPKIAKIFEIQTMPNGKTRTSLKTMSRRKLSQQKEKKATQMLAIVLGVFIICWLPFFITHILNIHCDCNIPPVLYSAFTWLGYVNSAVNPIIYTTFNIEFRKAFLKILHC
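PathHunter D2 cells, attached overnight at 37 deg C, received compound in DMSO plus dopamine at EC20 (50 nM final) for 90 min at 37 deg C. Beta-arrestin recruitment was read as luminescence after 1 h with detection reagent at ambient temperature.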
D2 ag-1: D2 dopamine receptor (human) agonism; activation, % at 2 µM; AID 485358; HEK293 T-REx D2 cells, calcium flux agonist mode; 340,000 compounds, 0.53% hits;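 active = activation over 3 SD above normal in the single-dose calcium agonist read, cut at about 30% in these data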; note: 0% is about no effect
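Calcium-flux readout, 1 cycle/sec over 180 s following compound pin transfer, in inducible HEK293 Trex D2 cells (force-coupled); dopamine controls included. Positive calcium responses during this window marked compounds as potential agonists.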
D2 antag: antagonists of human D2 dopamine receptor | P14416 | HEK293 TREx D2 cells, calcium flux, dopamine EC80 | inhibition, % at 10 µM | 340,000 compounds, 2% hits | AID 485344; in the data active = inhibition above about 30%; inactive = below that, where a call was filed; note: 0% is about no effect
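Tetracycline-induced HEK293 TREx cells expressing D2 receptor forced-coupled to calcium signalling, loaded with no-wash calcium dye. Compounds added and calcium flux read 180 s, then dopamine added at EC80 and read a further 180 s.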
D2 ag-2: activates the human D2 dopamine receptor | P14416 | DiscoveRx PathHunter D2 beta-arrestin, luminescence, 90 min; 100% = 57 uM dopamine signal | activation, % (no concentration beside the values) | 360,000 compounds, 0.084% hits | AID 624465; in the data active = activation above about 40%
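Agonist mode: compounds alone added to overnight-plated D2 PathHunter cells for 90 min at 37 C, with 57 uM final dopamine (EC100) defining full response. Beta-arrestin recruitment detected by chemiluminescent reagent, read after 1 h at ambient temperature.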
D2 PAM-2: positively modulates the human D2 dopamine receptor allosterically | HEK293 T-REx D2, calcium flux, EC20 dopamine potentiation | 340,000 compounds, 0.34% hits | AID 485347 | potentiation, % at 10 µM;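 active = potentiation over 3 SD above the plate norm, cut at about 30% in these data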; note: 0% is about no effect
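Tetracycline-induced Hek293 Trex D2 cells, force-coupled to calcium, loaded with no-wash calcium dye. Compound added with 180 s kinetic read for agonism, then EC20 dopamine and a further 180 s read for potentiation.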
Numbers without * were called inactive.

For FC(F)(F)c1cc(-c2cccc(Br)c2)nc2ncnn12 the results were D2 PAM-2 5.
`CC(C)N(Cc1ccccc1)C(=O)c1nc(-c2ccc(Cl)cc2)n2c1CCCCC2` gave D2 ag-1 -1 and D2 PAM-2 7.
`COc1ccc(NC(=O)C(=O)NCC(c2ccc3c(c2)OCO3)N2CCN(C)CC2)cc1` (stereo not given) gave D2 ag-1 -1 and D2 PAM-2 7.
Screening O=C(COc1cccnc1[N+](=O)[O-])Nc1ccc(F)cc1 returned D2 PAM-1 -1 and D2 ag-2 -1.
CCc1nc(N2CCC3(CC2)OCCO3)c2nnn(Cc3ccccc3Cl)c2n1 was read as D2 PAM-1 -3, D2 ag-1 0, D2 antag -9, D2 ag-2 0 and D2 PAM-2 34*.
Screening CCN1CCC(NC(=O)Nc2cccc(C(F)(F)F)c2)CC1 returned D2 PAM-1 -22, D2 ag-1 0, D2 antag 37*, D2 ag-2 -2 and D2 PAM-2 -4.
CC1CC(C)CN(C(=O)C(NS(=O)(=O)c2ccc3c(c2)oc(=O)n3C)C(C)C)C1 (stereo not given) was read as D2 PAM-1 -7, D2 ag-1 1, D2 antag -13, D2 ag-2 -3 and D2 PAM-2 3.
O=C(c1ccc(CN2CCc3ccccc3C2)cc1)N1CCCCC1 was read as D2 PAM-1 -37, D2 ag-1 14, D2 antag 35*, D2 ag-2 -2 and D2 PAM-2 -20.
CCC(Sc1nc2c(sc3ccccc32)c(=O)n1CCCC(=O)NC1CCCC1)C(=O)Nc1cccc(OC)c1 (stereo not given) was read as D2 ag-1 -1 and D2 PAM-2 -11.
For CCOc1ccc(S(=O)(=O)Nc2cccc(C(=O)N3CCN(c4ccccc4O)CC3)c2)cc1 the results were D2 PAM-1 2, D2 ag-1 5, D2 antag -7, D2 ag-2 5 and D2 PAM-2 6.
COc1ccc(C(=O)NCC(c2cccnc2)N2CCc3ccccc3C2)cc1OC (stereo not given) was read as D2 ag-1 0 and D2 PAM-2 0.
CCOc1ccc(NC(=NCc2ccc3c(c2)OCO3)SC2CC(=O)N(c3ccccc3)C2=O)cc1 (stereo not given) was read as D2 PAM-1 -3, D2 ag-1 1, D2 antag -8, D2 ag-2 -4 and D2 PAM-2 31*.
`CCn1c(C)nc2cc(C(=O)N/N=C/c3ccc(O)c(O)c3O)ccc21` gave D2 PAM-1 16, D2 ag-1 32*, D2 antag -6, D2 ag-2 1 and D2 PAM-2 -7.
Cc1csc(NS(=O)(=O)c2cccc([N+](=O)[O-])c2)n1 was read as D2 PAM-1 -9, D2 ag-1 1, D2 antag 34*, D2 ag-2 2 and D2 PAM-2 -22.
Screening COC(=O)c1c(C)[nH]c(C(=O)C(C)Sc2nnc(-c3cc(OC)c(OC)c(OC)c3)o2)c1C (stereo not given) returned D2 PAM-1 -9, D2 ag-1 -1, D2 antag 32*, D2 ag-2 -1 and D2 PAM-2 5.
Screening Cc1ccc(OCCN2CCOCC2)cc1C returned D2 PAM-1 -13, D2 ag-1 0, D2 antag -10, D2 ag-2 -1 and D2 PAM-2 -3.
Screening COC(=O)CN1C(=O)N/C(=C/c2cc3c(cc2OC)OCO3)C1=O returned D2 PAM-1 15, D2 ag-1 0, D2 antag 29, D2 ag-2 -5 and D2 PAM-2 35*.
`Cc1c(Cl)c([N+](=O)[O-])nn1CC(=O)NC1CCCCC1` gave D2 PAM-1 -9, D2 ag-1 0, D2 antag 11, D2 ag-2 -4 and D2 PAM-2 -6.
For CCOc1ccc(C(=O)OCc2cc(=O)n3nc(C(C)C)sc3n2)cc1 the results were D2 ag-1 1 and D2 PAM-2 9.
CCOC(=O)C1CCN(C(=O)CN(c2ccc(Cl)c(C(F)(F)F)c2)S(C)(=O)=O)CC1 was read as D2 PAM-1 -16, D2 ag-1 0, D2 antag -4, D2 ag-2 -3 and D2 PAM-2 15.
COc1cccc(-c2noc(COc3ccc(C(C)(C)C)cc3)n2)c1 was read as D2 ag-1 2 and D2 PAM-2 8.
Screening COc1ccc(NC(=O)CN(Cc2ccccc2)S(=O)(=O)c2ccc(C)cc2)cc1Cl returned D2 ag-1 1 and D2 PAM-2 -18.
CCCCc1ccc(NC(=S)N2CCN(c3ccccn3)CC2)cc1 was read as D2 PAM-1 -10, D2 ag-1 1, D2 antag -6, D2 ag-2 9 and D2 PAM-2 11.
For O=C1OC2(c3ccccc31)c1cc(I)c(O)c(I)c1Oc1c2cc(I)c(O)c1I the results were D2 ag-1 105*, D2 antag 53* and D2 PAM-2 -17.
For Cc1ccc(COC(=O)c2cccc(S(=O)(=O)N3CCCCC3)c2)cc1 the results were D2 PAM-1 -20, D2 ag-1 -1, D2 antag -15, D2 ag-2 -7 and D2 PAM-2 13.
O=C(O)c1nn(CCOc2ccc(Br)cc2)c(=O)c2ccccc12 was read as D2 PAM-1 -1, D2 ag-1 1, D2 antag 19, D2 ag-2 -1 and D2 PAM-2 7.
`Cc1ccc(C)c(S(=O)(=O)N2CCN(C(=O)CCNS(=O)(=O)c3ccc(C)c(C)c3)CC2)c1` gave D2 PAM-1 9, D2 ag-1 0, D2 antag -16, D2 ag-2 2 and D2 PAM-2 32*.
`Nc1ccccc1Nc1cc(-c2cccc(Cl)c2)nn1-c1ccccc1` gave D2 PAM-1 68*, D2 ag-1 1, D2 antag -5, D2 ag-2 inconclusive and D2 PAM-2 6.
Screening COc1ccc(NC(=O)C2(c3ccc(NC(=O)c4ccc(C)cc4)cc3)CCCC2)cc1 returned D2 PAM-1 8, D2 ag-1 0, D2 antag 34*, D2 ag-2 0 and D2 PAM-2 -4.
COC(=O)c1ccc2c(C)c(C(C)(C)O)[nH]c2c1 was read as D2 PAM-1 3, D2 ag-1 0, D2 antag 45*, D2 ag-2 3 and D2 PAM-2 -9.
Screening Cc1ccc(N2CC(C(=O)Nc3cccnc3)CC2=O)cc1C (stereo not given) returned D2 PAM-1 -3, D2 ag-1 0, D2 antag 31*, D2 ag-2 -3 and D2 PAM-2 -5.
For O=C1COc2ccc(C(=O)COC(=O)c3ccc([N+](=O)[O-])cc3Cl)cc2N1 the results were D2 PAM-1 51*, D2 ag-1 1, D2 antag 3, D2 ag-2 inconclusive and D2 PAM-2 -13.

From PubChem
